# According to PubChem BioAssay (EPA / NIEHS):
# Values joined by “and” are separate entries in the source; they are usually repeats but may differ in a detail not shown here. Equal entries are not always repeated. Results filed as inconclusive are left out. More than one record can exist for a structure, and the calls need not agree. Active and inactive are the calls of the source. Rule for the calls, unless noted: active = hit-call score of the fitted dose curve at least 0.9, where 1 is the maximum; inactive = score below 0.9.
# Legend:
# [1] = CCTE_Mundy_HCI_hN2_NOG_NeuriteCount: CCTE's Neurite Outgrowth Assay in human hN2 cells for Neurite Count, Mundy Lab (AID 2284219; active = hit-call score of the fitted dose curve at least 0.9, where 1 is the maximum)
# Outline: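 In this morphology assay, hNP1-derived neurons received test chemical 2 h post-plating and were fixed two days later in warm paraformaldehyde/sucrose containing Hoechst 33342. Neurites, labelled by rabbit anti-βIII-tubulin (1:800) and Alexa Fluor-488 (1:500), were counted automatically.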
# [2] = CCTE_Mundy_HCI_hN2_NOG_NeuronCount: CCTE's Neurite Outgrowth Assay in human hN2 cells for Neuron Count, Mundy Lab (AID 2284221; active = hit-call score of the fitted dose curve at least 0.9, where 1 is the maximum)
# Outline: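 Read-out is the number of betaIII-tubulin-positive neurons imaged by automated high-content analysis, with DMSO as negative control.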
# [3] = BSK_BT_PBMCCytotoxicity: PBMC Cytotoxicity Assessment in the BioMAP Diversity Plus: BT Assay (AID 2284225); settings: primary human B cells with PBMC;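 note: PBMC viability measured by Alamar Blue dye reduction fluorescence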
# Outline: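 Viability by Alamar Blue reduction (6 h, ex/em 546/580 nm) after 90 h culture of SEB/TSST-1-activated PBMC (20 ng/mL each) given compound 1 h before activation. DMSO served as baseline for curve fitting.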
# [4] = read-out: Secreted IgG (sIgG), gene 3500; test: BSK_BT_sIgG: BioMAP Diversity Plus: BT Assay for Secreted IgG (sIgG) Biomarker Activity (AID 2284226); settings: primary human B cells with PBMC
# Outline: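 ELISA quantitation of secreted IgG from human B cells co-cultured with PBMC, sampled 24 h post-dosing. Values fitted relative to DMSO vehicle as baseline, positive fitting direction.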
# [5] = BSK_BT_Bcell_Proliferation: Viability Assessment in the BioMAP Diversity Plus: BT Assay for B cell Proliferation (AID 2284227); settings: primary human B cells with PBMC
# Outline: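 Human B cell/PBMC co-culture; test chemical added; 72 h; TCA fix (10%), 0.1% SRB stain, A560 for total protein as a proliferation read-out; positive-direction fit vs DMSO baseline.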
# [6] = read-out: Interleukin 6 (IL6), IL6 (gene 3569); test: BSK_BT_xIL6: BioMAP Diversity Plus: BT Assay for Interleukin 6 (IL6) Biomarker Activity (AID 2284228); settings: primary human B cells with PBMC
# Outline: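 Chemical added to human B cell/PBMC co-culture → 24 h → supernatant IL-6 by Luminex xMAP → fit vs DMSO baseline, upward direction.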
# [7] = read-out: Interleukin 17A (IL17A), IL17A (gene 3605); test: BSK_BT_xIL17A: BioMAP Diversity Plus: BT Assay for Interleukin 17A (IL17A) Biomarker Activity (AID 2284229); settings: primary human B cells with PBMC
# Outline: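 Chemicals were added to a human B cell and PBMC co-culture. After 24 h, secreted IL-17A was measured with Luminex xMAP. Curves were fitted in the positive direction, with DMSO wells as baseline.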
smiles,measurement,setting,value
NC(=O)NO,outcome,[1],inactive
Cn1c(=O)c2c(ncn2C)n(C)c1=O,outcome,[1],inactive
same,outcome,[2],inactive
O=C1CCC(N2C(=O)c3ccccc3C2=O)C(=O)N1 (stereo not given),outcome,[2],inactive
Cn1cnc([N+](=O)[O-])c1Sc1ncnc2nc[nH]c12,AC50,[3],8.01 µM (active)
same,outcome,[3],inactive
same,AC50,[4],206 nM (active) and 716 nM (active)
same,AC50,[5],10.5 µM (active) and 5.28 µM (active)
same,AC50,[6],8.87 µM (active) and 12.6 µM (active)
same,AC50,[7],12.6 µM (active) and 10.3 µM (active)
